# Activity calls are given as the source filed them.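 The calls were made as follows: active = EC50 at or below 10 µM; inactive = EC50 above 10 µM.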
# Experiment: fluorescence interference artefacts, compound only, dose response, artefact control for cardiac thin filament activator project, biochemical, no RTF in test wells (AID 504697);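 also: emission near 535 nm under roughly 485 nm excitation as for IANBD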
# Details: compound-only fluorescence in RTF assay buffer with Ca2+ (no RTF in test wells), artifact counterscreen
row,Structure (SMILES),EC50
1,O=C(NCc1ccc(Cl)cc1)C1CCN(c2cnccn2)CC1,> 71.4 µM (inactive)
2,O=C(Nc1ccc(C(=O)N2CCOCC2)cc1)Nc1cccc(Cl)c1,> 71.5 µM (inactive)
3,CCN(CC)c1ccc(/C=c2\sc3nnc(-c4ccccc4Cl)n3c2=O)cc1,0.644 µM (active)
4,Cc1ccc(NC(=O)COc2ccc(/C=N/NC(=O)CSCc3ccccc3)cc2)cc1,> 71.5 µM (inactive)
5,CC(C)CN1CCN(Cc2cccn2-c2ccc(Cl)cn2)CC1CCO (stereo unspecified),> 71.5 µM (inactive)
6,C=COc1ccc(N2C(=O)c3ccccc3OC2C)cc1 (stereo unspecified),> 71.4 µM (inactive)
7,N#CC1=C(N)Oc2ccc3ccc(O)cc3c2C1c1ccsc1 (stereo unspecified),65.8 µM (inactive)
8,Cc1ccc(C)c(N2CCN(C(=O)CN3C(=S)NC(C)(C)CC3C)CC2)c1 (stereo unspecified),> 71.5 µM (inactive)
9,Fc1ccc(CNC(=S)NCc2ccc(F)cc2)cc1,> 71.5 µM (inactive)
10,COc1ccccc1C(=O)Oc1ccc2c(c1)O/C(=C\c1ccncc1)C2=O,30.9 µM (inactive)
11,COc1ncnc2c1N=C1CC(C)(C)CC(N)=C1S2,23.5 µM (inactive)
12,CC(=O)Nc1cc(C(=O)NCc2ccco2)ccc1Sc1ccc(F)cc1,> 71.5 µM (inactive)
13,CC1=CC(=C(C#N)C#N)C=C(C)N1Cc1ccc(Cl)cc1,> 71.5 µM (inactive)
14,O=[N+]([O-])c1ccc(/C=C/C2=NN(c3ccccc3)C(c3ccco3)C2)cc1 (stereo unspecified),1.04 µM (active)
15,O=C(/C=C/c1nc2ccccc2s1)N1CCCCCC1,> 71.5 µM (inactive)
16,COc1ccc(C)cc1NC(=O)C12CCC(C)(C(=O)O1)C2(C)C (stereo unspecified),> 71.5 µM (inactive)
17,CCOc1ccc2ccccc2c1CNCCN1CCOCC1,> 71.5 µM (inactive)
18,O=C(CSC1=NS(=O)(=O)c2ccccc2N1)N1CCCCC1,> 71.5 µM (inactive)

row,Structure (SMILES),EC50
1,Cc1cc2nc(C3CCCN(C(=O)NCc4ccccc4)C3)[nH]c2cc1C (stereo unspecified),> 71.6 µM (inactive)
2,COc1ccc(/C=N/NC(=O)c2cc(OC)c(OC)c(OC)c2)cc1CN1CCc2cc(OC)c(OC)cc2C1C (stereo unspecified),> 71.5 µM (inactive)
3,O=C1c2cccc3c(N4CCCCC4)ccc(c23)C(=O)N1c1cccc(O)c1,5.54 µM (active)
4,COc1cc(CCCN2C(=S)NC[C@@H]2CC2CCCCC2)cc(OC)c1OC,> 71.5 µM (inactive)
5,Cc1sc(NC(=O)CSc2nnc(C(C)C)n2C)c(C#N)c1C,> 71.5 µM (inactive)
6,CC1=CC(=C(C#N)c2nc3ccccc3s2)C=C(C)N1c1ccc(F)cc1,22.2 µM (inactive)
7,COc1ccc2nc(C)c3cc(C)oc3c2c1,> 71.4 µM (inactive)
8,Cc1ccc[n+](-c2nc([O-])sc2C=O)c1,5.53 µM (active)
9,O=C(CCSc1ccccc1)N1CCN(C(=O)c2ccco2)CC1,> 71.5 µM (inactive)
10,Cc1cc(C)c2nc(NC(=O)C3CCCO3)sc2c1 (stereo unspecified),> 71.5 µM (inactive)
11,C/C(O)=c1/ccc2cccc3nc(C)nc1c23,> 23.8 µM (inactive)
12,O=C(NC1CCCCC1)c1cccc2c1C(=O)c1ccc(N3CCCC3)cc1S2(=O)=O,> 23.8 µM (inactive)
13,O=C(CNCc1cccs1)Nc1ccc(S(=O)(=O)N2CCCCC2)cc1,> 71.5 µM (inactive)
14,O=[N+]([O-])c1ccc(NN=Cc2cccc3ccccc23)nc1,62.7 µM (inactive)
15,COc1ccccc1-c1nnc(SCc2nc3ccccc3s2)n1C,> 71.5 µM (inactive)
16,CN(Cc1ccccc1)C(=O)c1[nH]cnc1C(=O)NCc1ccccc1,> 71.6 µM (inactive)
17,N#Cc1ccc(S(=O)(=O)NC2CCCCNC2=O)cc1 (stereo unspecified),> 71.4 µM (inactive)
18,CC(=O)Oc1ccc(NC(=O)Cc2ccccc2)c(C(=O)O)c1,> 71.5 µM (inactive)

# — PubChem BioAssay AID504697 (The Scripps Research Institute Molecular Screening Center, 2011)
